ClpP mod – qHTS Assay for Activators of ClpP. purified B. subtilis ClpP, FRET peptide cleavage, 20 min. Potency, µM (series often up to 57.5 µM), for the others: top-dose activity change, negative = active. hit rate 1.9% among 340,000; active = well fitted falling curve with a large enough effect; inconclusive = small, poorly fitted or top-dose-only effect; inactive = no such curve, though single readings can be large or run the other way; note: potency is the fitted concentration of half-maximal effect; the source files actives as falling curves though it sought activators and does not explain the sign; nearly all actives have a fitted effect of over 65% in size
Target sequence (P80244 whole entry, looked up): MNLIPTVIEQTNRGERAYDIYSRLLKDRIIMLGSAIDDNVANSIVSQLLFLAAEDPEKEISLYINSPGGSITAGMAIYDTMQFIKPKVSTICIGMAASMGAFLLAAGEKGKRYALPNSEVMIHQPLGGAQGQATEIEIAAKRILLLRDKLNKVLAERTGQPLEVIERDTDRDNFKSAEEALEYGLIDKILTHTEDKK
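ClpP 10 microg/mL final, pH 8 Tris/KCl buffer with BSA, glycerol, Tween-20; compound pinned in; FRET-FV substrate; RT 20 min; Ex320/Em430; ΔFRET vs ADEP 5.8 microM, DMSO, no enzyme.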
DT40 TDP1 no CPT – qHTS for Inhibitors of human tyrosyl-DNA phosphodiesterase 1 (TDP1): qHTS in cells in absence of CPT | DT40 Tdp1-/- hTDP1 cells, no CPT, ATP luminescence, 48 h | Potency, µM (titrated, usually from 46.2 µM), for inactives: at the top dose activity change, negative = growth inhibition, most hits filed as inhibitors | hit rate 15% among 420,000; note: potency is the fitted concentration of half-maximal effect; % is set by controls: 0 for no effect and ±100 for the full control effect; nearly all actives have a fitted effect of over 55% in size
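No-CPT arm: Tdp1-/-;hTDP1 DT40 cells (400/well) plus compounds, incubated ≥48 hr at 37 °C. Readout CellTiter-Glo luminescence.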
IL-1B inflam inh – qHTS for Inhibitors of Inflammasome Signaling: IL-1-beta AlphaLISA Primary Screen; THP-1 LPS/ATP IL-1B secretion, AlphaLISA, 16 h; hits give low values; activity change, % at 57.5 µM; hit rate 4.7% among 360,000; in the data active = activity change below about -50%; inconclusive = mostly about -30% to -49%; note: % is set by controls: 0 for no effect and ±100 for the full control effect
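THP-1 cells pretreated 1 hr with compounds (up to 57.5 uM final), then stimulated with LPS (250 ng/mL final) plus ATP (1.25 mM final); secreted IL-1B measured by AlphaLISA after 16 hr, decreased signal indicating inhibition.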
D3 antag – qHTS of D3 Dopamine Receptor Antagonist: qHTS. hit rate 2.5% among 360,000. AID 652054, 2013. D(3) dopamine receptor (Homo sapiens), P35462. max response, negative = inhibition, %. D3R cells, DiscoveRx beta-arrestin luminescence, antagonist mode; hits give low values; in the data active = max response below about -50%; inconclusive = no clear call, values can overlap the other calls; note: % is set by controls: 0 for no effect and ±100 for the full control effect
Target sequence (P35462 whole entry, looked up): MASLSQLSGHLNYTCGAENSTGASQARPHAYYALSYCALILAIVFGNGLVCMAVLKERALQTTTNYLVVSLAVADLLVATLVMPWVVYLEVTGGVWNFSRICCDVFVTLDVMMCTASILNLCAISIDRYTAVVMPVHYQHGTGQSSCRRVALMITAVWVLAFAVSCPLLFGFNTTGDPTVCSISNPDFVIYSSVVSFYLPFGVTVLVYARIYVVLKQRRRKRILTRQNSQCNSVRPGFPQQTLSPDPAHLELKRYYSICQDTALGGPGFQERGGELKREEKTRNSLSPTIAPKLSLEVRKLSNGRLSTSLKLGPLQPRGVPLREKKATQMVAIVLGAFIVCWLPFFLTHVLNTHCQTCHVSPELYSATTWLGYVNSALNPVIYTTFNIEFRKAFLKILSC
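Cells expressing the human receptor were seeded at 1500 cells/well, incubated overnight at 37 degrees C in 5% CO2, then exposed to library compounds with dopamine controls for 90 minutes at 37 degrees C before luminescent detection.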
DRD3 agonist – qHTS of D3 Dopamine Receptor Agonist: qHTS; D(3) dopamine receptor (Homo sapiens), P35462; D3R DiscoveRx beta-arrestin cells, luminescence, 90 min; max activation, %; hit rate 0.58% among 410,000; in the data active = max activation above about 30%; note: 0% is about no effect
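Agonist mode: compounds and dopamine controls were applied to plated cells for 90 min at 37 degrees C after an overnight attachment at 1500 cells/well. Luminescent read-out followed 30 - 60 minutes at room temperature with DiscoveRx detection reagent.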
DT40 TDP1 CPT – qHTS for Inhibitors of human tyrosyl-DNA phosphodiesterase 1 (TDP1): qHTS in cells in presence of CPT. hit rate 12% among 420,000. Potency, µM (top dose mostly 46.2 µM), for the others: at the highest dose activity change, negative = growth inhibition, most hits filed as inhibitors. chicken DT40 Tdp1-/-;hTDP1 cells + 20 nM CPT, ATP luminescence, 48 h; note: potency is the fitted concentration of half-maximal effect; % is set by controls: 0 for no effect and ±100 for the full control effect; nearly all actives have a fitted effect of over 55% in size
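Chicken DT40 Tdp1-/- cells stably complemented with human TDP1 were seeded at 400 cells/well in medium containing 20 nM camptothecin, exposed to pin-transferred compounds, and grown at 37 °C for at least 48 hr. Viability was read as ATP luminescence.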
The depositor's hits bear a star; ! = not confirmed by another sample; [ ] = remark or other dose. An excerpt weighted towards active compounds, which were near 21% of everything screened. Unless noted, calls come from the whole dose curve; as a rule, active = well fitted inhibition curve with a large enough effect; inconclusive = small, poorly fitted or top-dose-only effect; inactive = flat fitted curve, though single readings scatter.

For Cc1ccc2[nH]c(=O)c(CN(CCO)C(=O)N(C)C)cc2c1 the results were ClpP mod 28µM*, DT40 TDP1 no CPT -7%, IL-1B inflam inh 0, D3 antag -16, DRD3 agonist -6 and DT40 TDP1 CPT -9%.
CNC(=O)C1CCN(S(=O)(=O)c2c(C)noc2/C=C/c2cccc(OC)c2)CC1 was read as ClpP mod 4%, DT40 TDP1 no CPT -15%, IL-1B inflam inh -20, D3 antag 22, DRD3 agonist 0 and DT40 TDP1 CPT 3%.
`N/C(=N\OC(=O)CCCN1C(=O)c2ccccc2C1=O)c1ccccn1` gave DT40 TDP1 no CPT 5%, IL-1B inflam inh 18, D3 antag 2, DRD3 agonist 2 and DT40 TDP1 CPT 2%.
Screening CCN(CC)S(=O)(=O)c1ccc(Cl)c(NC(=O)c2ccccc2C)c1 returned ClpP mod 0%, DT40 TDP1 no CPT 23µM*, IL-1B inflam inh -1, D3 antag 8, DRD3 agonist 3 and DT40 TDP1 CPT inconclusive.
For Cc1ccc(S(=O)(=O)c2cnc(SCC(=O)Nc3ccc4c(c3)OCCO4)[nH]c2=O)cc1 the results were ClpP mod -1% and DRD3 agonist -11.
For CCN(CC)Cc1c(O)ccc2c(=O)c(Oc3ccccc3OC)coc12 the results were ClpP mod 18µM*, DT40 TDP1 no CPT -2%, IL-1B inflam inh 1, D3 antag -6, DRD3 agonist -10 and DT40 TDP1 CPT -10%.
`CC(CNC(=O)c1ccc(Nc2nc3ccccc3n3nnnc23)cc1)c1ccccc1` (stereo not drawn) gave ClpP mod 4%, DT40 TDP1 no CPT inconclusive, DRD3 agonist -19 and DT40 TDP1 CPT inconclusive.
Cc1ccc(N2C(=O)N3[C@H](c4ccc(F)cc4)[C@@H]4C(=O)N(C5CCCCC5)C(=O)[C@@H]4[C@]3(Cc3ccccc3)C2=O)cc1 was read as ClpP mod -1%, DT40 TDP1 no CPT -1%, IL-1B inflam inh 0, D3 antag -9, DRD3 agonist 2 and DT40 TDP1 CPT -1%.
`COc1cccc(-n2c(-c3ccco3)nc3c(cnn3-c3ccccc3C)c2=O)c1` gave ClpP mod -2%, DT40 TDP1 no CPT 18µM*, DRD3 agonist -14 and DT40 TDP1 CPT 21µM*.
Nc1ccn(C2OC(CO)C(O)C2O)c(=O)n1 (stereo not drawn) was read as DT40 TDP1 no CPT 0.012µM*! and DT40 TDP1 CPT 0.016µM*!.
Screening O=C(Nc1ccc(Cl)cc1)N1CCCN(Cc2ccc(F)cc2)C1 returned ClpP mod -2%, DT40 TDP1 no CPT 21µM*, IL-1B inflam inh inconclusive, D3 antag -10, DRD3 agonist -17 and DT40 TDP1 CPT 23µM*.
Screening Cc1ccc2c(c1)c1c(c(=O)n(-c3cccc(Cl)c3)c(=O)n1C)n2C returned ClpP mod 4%, DT40 TDP1 no CPT -27%, DRD3 agonist 5 and DT40 TDP1 CPT inconclusive.
Screening COCCn1c(-c2ccc(Br)cc2)csc1=Nc1cccnc1 returned DT40 TDP1 no CPT 18µM*, IL-1B inflam inh -78*, D3 antag 7, DRD3 agonist 2 and DT40 TDP1 CPT 16µM*.
C=C(C)COc1ccc(-c2[nH]ncc2Oc2ccccc2OC)c(O)c1 was read as ClpP mod 0%, DT40 TDP1 no CPT inconclusive, IL-1B inflam inh -62*, D3 antag inconclusive, DRD3 agonist -2 and DT40 TDP1 CPT inconclusive.
For COc1ccc(NC(=O)CNc2ccc(OC)c(S(=O)(=O)N3CCOCC3)c2)cc1 the results were ClpP mod -1%, DT40 TDP1 no CPT 4%, IL-1B inflam inh 4, D3 antag 19, DRD3 agonist 8 and DT40 TDP1 CPT -1%.
`Cc1ccc2c(c1)N(CC(=O)NCCCN1CCN(C)CC1)C(=O)CO2` gave ClpP mod 1%, DT40 TDP1 no CPT -14%, IL-1B inflam inh -5, D3 antag 11, DRD3 agonist -14 and DT40 TDP1 CPT 4%.
`O=C(c1cnn2c(C(F)F)cc(-c3ccccc3)nc12)N1CCCCC1c1cccnc1` (stereo not drawn) gave DT40 TDP1 no CPT inconclusive, IL-1B inflam inh -8, D3 antag 11, DRD3 agonist -2 and DT40 TDP1 CPT 15µM*.
For CN(c1ccccc1)S(=O)(=O)c1ccc(NC(=O)c2nc(S(C)(=O)=O)ncc2Cl)cc1 the results were ClpP mod 6%, DT40 TDP1 no CPT 0.58µM*, IL-1B inflam inh -96*, D3 antag -108*, DRD3 agonist -22 and DT40 TDP1 CPT 0.65µM*.
For C=C1C(=O)C=C2CN(C(=O)c3ccccc3)[C@@](Cc3ccc(F)cc3)(C(=O)OC)[C@@H]12 the results were ClpP mod 0%, DT40 TDP1 no CPT 0.052µM*, IL-1B inflam inh -103*, D3 antag -99*, DRD3 agonist -31 and DT40 TDP1 CPT 0.16µM*.
Screening C/C=C(\C)C(=O)O[C@H]1C[C@@]2(C)CCC(C(C)C)C2(O)CC[C@@]1(C)O (stereo partly drawn) returned DT40 TDP1 no CPT -12%[9.04 µM] and DT40 TDP1 CPT -8%[9.04 µM].
CC(NC(=S)NCc1ccc(F)cc1)C12CC3CC(CC(C3)C1)C2 (stereo not drawn) was read as DT40 TDP1 no CPT 15µM*, IL-1B inflam inh -84*, D3 antag inconclusive, DRD3 agonist -15 and DT40 TDP1 CPT inconclusive.
Screening Cc1cc(=O)n2nc(N3CCC(C(=O)NCc4cccc(Br)c4)CC3)sc2n1 returned ClpP mod -2%, DT40 TDP1 no CPT 17%, IL-1B inflam inh 11, D3 antag 2, DRD3 agonist 2 and DT40 TDP1 CPT 0%.
COc1ccc(Br)c(C(=O)OCC(=O)NC2CCCCCCC2)c1 was read as ClpP mod 1%, DT40 TDP1 no CPT inconclusive, IL-1B inflam inh 11, D3 antag -5, DRD3 agonist -1 and DT40 TDP1 CPT 1%.
Fc1cccc2sc(Nc3nc4c(F)cccc4s3)nc12 was read as ClpP mod inconclusive, DT40 TDP1 no CPT 13µM*, IL-1B inflam inh 17, D3 antag 5, DRD3 agonist -6 and DT40 TDP1 CPT inconclusive.
O=C(CSc1oc(-c2ccc(F)cc2)nc1S(=O)(=O)c1ccc(Cl)cc1)c1ccccc1 was read as ClpP mod -1%, DT40 TDP1 no CPT 15µM*, DRD3 agonist 5 and DT40 TDP1 CPT 16µM*.

Source: PubChem
